Test results reported in PubChem BioAssay (Tox21).
Records with an inconclusive call do not appear. Where a call stands in place of a potency, no number is given. Unmarked numbers belong to inactive results. Active and inactive are the calls of the source. Calls follow the shape of the dose curve; as a rule, active = well fitted curve in the direction sought with a large enough effect in the repeat runs; inconclusive = weak or mixed curves; inactive = no such curve, though single readings can be large; an effect the other way counts as inactive or inconclusive.

target: Voltage-gated inwardly rectifying potassium channel KCNH2 (Homo sapiens) (UniProt Q12809); test: Human Ether-a-go-go-Related Gene (hERG) channel small molecule antagonists: fluorescence cell-based qHTS assay (AID 1671200); conditions: hERG-U2OS cells, FluxOR thallium flux fluorescence; series mostly up to 76.8 µM;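 as to activity change, negative = inhibition: hERG-expressing U2OS cells given a thallium stimulus after FluxOR II dye loading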
Sequence (Q12809 whole entry, looked up): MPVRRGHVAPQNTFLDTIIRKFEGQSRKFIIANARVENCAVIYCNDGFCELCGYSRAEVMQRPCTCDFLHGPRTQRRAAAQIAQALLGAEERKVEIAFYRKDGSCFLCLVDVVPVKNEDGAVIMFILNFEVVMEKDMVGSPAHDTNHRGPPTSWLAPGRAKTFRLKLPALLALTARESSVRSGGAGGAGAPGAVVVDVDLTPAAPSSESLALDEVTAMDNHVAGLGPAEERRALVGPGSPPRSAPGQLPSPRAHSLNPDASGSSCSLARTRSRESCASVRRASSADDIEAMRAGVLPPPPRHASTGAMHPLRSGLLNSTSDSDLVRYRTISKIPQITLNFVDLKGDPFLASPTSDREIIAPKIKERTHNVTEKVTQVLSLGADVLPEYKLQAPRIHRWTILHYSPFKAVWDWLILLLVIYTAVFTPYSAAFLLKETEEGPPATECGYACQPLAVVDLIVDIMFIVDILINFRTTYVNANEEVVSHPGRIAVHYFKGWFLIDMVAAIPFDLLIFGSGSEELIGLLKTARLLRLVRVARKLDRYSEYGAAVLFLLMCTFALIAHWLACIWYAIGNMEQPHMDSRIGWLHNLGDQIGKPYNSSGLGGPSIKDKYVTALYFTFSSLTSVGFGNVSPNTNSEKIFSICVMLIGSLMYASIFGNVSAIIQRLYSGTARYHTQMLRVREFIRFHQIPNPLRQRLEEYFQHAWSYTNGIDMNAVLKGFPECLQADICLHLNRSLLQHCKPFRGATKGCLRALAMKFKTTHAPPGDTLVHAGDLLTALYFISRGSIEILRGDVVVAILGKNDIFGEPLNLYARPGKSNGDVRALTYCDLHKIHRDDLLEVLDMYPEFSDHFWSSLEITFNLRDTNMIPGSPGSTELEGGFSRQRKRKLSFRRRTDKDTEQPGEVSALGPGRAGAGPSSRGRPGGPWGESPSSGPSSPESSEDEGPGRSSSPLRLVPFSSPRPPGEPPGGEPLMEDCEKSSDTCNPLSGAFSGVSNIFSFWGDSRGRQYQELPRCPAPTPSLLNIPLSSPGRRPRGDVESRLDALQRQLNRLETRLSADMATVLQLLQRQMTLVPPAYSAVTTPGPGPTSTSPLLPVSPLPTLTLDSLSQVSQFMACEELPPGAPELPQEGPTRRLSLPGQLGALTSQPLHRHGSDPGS
Procedure, shortened: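 Kinetic two-minute fluorescence traces, sampled at 1 s, were collected following thallium stimulus of U2OS cells (1000 per well) that had been cultured overnight at 37 C and loaded with FluxOR II.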
Also: nearly all actives have a fitted effect of over 50% in size.
Potency is read from the fitted curve at half-maximal effect.

| SMILES | activity change, negative = inhibition | Potency |
| --- | --- | --- |
| CCCCCCCC/C=C\CCCCCCCC(=O)OCCCC | -0.621% [at 15.8 µM] | – |
| CCOC(=O)c1ccc(OC(=O)CCCCCN=C(N)N)cc1 | – | inactive |
| CC(C)CC(C)CC(C)CC(C)COC(=O)c1ccccc1C(=O)OCC(C)CC(C)CC(C)CC(C)C (stereo not drawn) | – | inactive |
| CC(=C(CCOC(=O)C(C)C)SSC(CCOC(=O)C(C)C)=C(C)N(C=O)Cc1cnc(C)nc1N)N(C=O)Cc1cnc(C)nc1N | – | inactive |
| Nc1cccc(O)c1 | – | inactive |
| CC(C)CCCC(C)(C)O | – | inactive |
| CC(C)OC(=O)CCCCC(=O)OC(C)C | – | inactive |
| CCCOC(=O)C(C)O (stereo not drawn) | – | inactive |
| O=S(=O)(O)CCN1CCN(CCO)CC1 | – | inactive |
| CCCCOC(=O)c1ccccc1 | – | inactive |
| O=C(OCc1ccccc1)C(=O)OCc1ccccc1 | – | inactive |
| COC(=O)CCc1ccc(OCC(O)CNC(C)C)cc1 (stereo not drawn) | – | inactive |
| CCOCCOCCOCC | – | inactive |
| CO[C@@H]1[C@@H](OC(N)=O)[C@@H](O)[C@H](Oc2ccc3c(O)c(NC(=O)c4ccc(O)c(CC=C(C)C)c4)c(=O)oc3c2C)OC1(C)C | – | inactive |
| C=Cc1ccccn1 | – | inactive |
| CCCC/C=C/C=C\C=O | – | inactive |
| CCCN1C[C@H](CSC)C[C@@H]2c3cccc4[nH]cc(c34)C[C@H]21 | – | 7.56 µM (active) |
| c1ccc2c(c1)ccc1c3ccccc3ccc21 | – | inactive |
| CCO[Si](CCCS)(OCC)OCC | – | inactive |
| COC(=O)CCCCCCCC(=O)OC | – | inactive |
| O=C(O)c1cc(Cl)cc([N+](=O)[O-])c1Cl | – | inactive |
| O=C1CCCC(=O)O1 | – | inactive |
| CC(CC=O)CCCC(C)(C)O (stereo not drawn) | – | inactive |
| O=C1O[C@@H]2[C@@H](O)[C@H](O)O[C@@H]2[C@H]1O | – | inactive |
| Cc1ccc2ccc(Cl)cc2n1 | – | inactive |
| c1ccc2nccnc2c1 | – | inactive |
| COc1cc(C(=S)N2CCOCC2)cc(OC)c1OC | – | inactive |
| COCCOCCOCCOCCO | – | inactive |

target: Cytochrome P450 3A4 (Homo sapiens) (UniProt P08684); test: Cytochrome P450 Family 3 Subfamily A Member 4 (CYP3A4) small molecule antagonists: luciferase reporter qHTS assay (AID 1671201); conditions: P450-Glo CYP3A4 enzyme, luciferin luminescence, 1 h; series mostly up to 115 µM
Sequence (P08684 whole entry, looked up): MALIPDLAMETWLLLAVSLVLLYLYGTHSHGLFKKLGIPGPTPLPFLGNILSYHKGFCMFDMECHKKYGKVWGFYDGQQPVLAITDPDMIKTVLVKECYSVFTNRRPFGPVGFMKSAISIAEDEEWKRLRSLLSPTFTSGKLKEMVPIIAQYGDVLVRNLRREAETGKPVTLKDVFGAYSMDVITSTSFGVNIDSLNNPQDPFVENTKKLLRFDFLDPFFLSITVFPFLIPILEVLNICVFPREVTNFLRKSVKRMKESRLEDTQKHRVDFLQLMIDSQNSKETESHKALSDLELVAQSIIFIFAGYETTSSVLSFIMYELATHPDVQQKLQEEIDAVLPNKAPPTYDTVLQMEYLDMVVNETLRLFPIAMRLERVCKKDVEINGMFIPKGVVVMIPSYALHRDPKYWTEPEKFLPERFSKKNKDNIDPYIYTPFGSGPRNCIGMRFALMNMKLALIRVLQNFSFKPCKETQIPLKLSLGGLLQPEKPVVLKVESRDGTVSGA
Procedure, shortened: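 Proluciferin-to-luciferin conversion by CYP3A4, NADPH-regenerated, 1 h RT; luminescence read as RLU. Ketoconazole as control.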

| SMILES | activity change, negative = inhibition | Potency |
| --- | --- | --- |
| CCCCCCCC/C=C\CCCCCCCC(=O)OCCCC | -4.05% [at 23.6 µM] | – |
| COc1ccc(OC)c(Cl)c1 | – | inactive |
| CCOC(=O)c1ccc(OC(=O)CCCCCN=C(N)N)cc1 | – | inactive |
| COC(=O)C1CC(=O)C(C(=O)OC)CC1=O (stereo not drawn) | 9.87% [at 10.5 µM] | – |
| CC(C)CCCC(C)(C)O | – | inactive |
| CCC(C)NC(N)=O (stereo not drawn) | – | inactive |
| C[C@H](CCC(=O)O)[C@H]1CC[C@H]2[C@@H]3C(=O)C[C@@H]4CC(=O)CC[C@]4(C)[C@H]3CC(=O)[C@]12C | – | inactive |
| CC(C)OC(=O)CCCCC(=O)OC(C)C | – | inactive |
| CCCOC(=O)C(C)O (stereo not drawn) | – | inactive |
| O=S(=O)(O)CCN1CCN(CCO)CC1 | – | inactive |
| O=C(OCc1ccccc1)C(=O)OCc1ccccc1 | – | inactive |
| CCOCCOCCOCC | – | inactive |
| CO[C@@H]1[C@@H](OC(N)=O)[C@@H](O)[C@H](Oc2ccc3c(O)c(NC(=O)c4ccc(O)c(CC=C(C)C)c4)c(=O)oc3c2C)OC1(C)C | – | inactive |
| C=Cc1ccccn1 | – | inactive |
| CCCC/C=C/C=C\C=O | – | 39.9 µM (active) |
| c1ccc2c(c1)ccc1c3ccccc3ccc21 | – | inactive |
| CCO[Si](CCCS)(OCC)OCC | – | 35.6 µM (active) |
| O=C(O)c1cc(Cl)cc([N+](=O)[O-])c1Cl | – | inactive |
| O=C1CCCC(=O)O1 | – | inactive |
| CC(CC=O)CCCC(C)(C)O (stereo not drawn) | – | inactive |
| O=C1O[C@@H]2[C@@H](O)[C@H](O)O[C@@H]2[C@H]1O | – | inactive |
| COCCc1ccc(OCC2CO2)cc1 (stereo not drawn) | – | inactive |
| Cc1ccc2ccc(Cl)cc2n1 | – | inactive |
| c1ccc2nccnc2c1 | – | inactive |
| COc1cc(C(=S)N2CCOCC2)cc(OC)c1OC | – | inactive |
